Results from PubChem BioAssay (NCI).
Compounds without any hit were thinned out: in the full panel of roughly 83,000, 20% have a hit.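 Step 1: grow cells in 96-well plates. Step 2: add test compound at a single concentration. Step 3: incubate 48 h. Step 4: record percent growth.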 Active and inactive are the calls of the source. Rule for the calls: active = growth percent below 10; inactive = the rest.

Key:
Experiment in all cases: NCI-60 one-dose screen, 48 h (100 = growth as untreated, 0 = no growth, -100 = all killed)
Details in all cases: 10 µM unless noted
[1] = tested on: T-47D breast
[2] = tested on: BT-549 breast
[3] = tested on: MDA-MB-435 melanoma
[4] = tested on: SW-620 colon
[5] = tested on: MCF7 breast
[6] = tested on: HCT-116 colon
[7] = tested on: HCC-2998 colon
[8] = tested on: KM12 colon

Measured: growth

CC1(C)CCC(S(=O)(=O)c2ccc3c(c2)/C(=N\O)c2cc(S(=O)(=O)N4CCC(O)(c5cccc(C(F)(F)F)c5)CC4)ccc2-3)CC1
active: [1] -83.4% | [2] -80.8% | [3] -93.5% | [4] -92.9% | [5] -70.9% | [6] -87.7% | [7] -82.9% | [8] -86.7%

CNC(=O)c1cc(Oc2ccc3c(c2)sc2nc(-c4cc(OC)c(OC)c(OC)c4)cn23)ccn1
active: [1] -4.73%
inactive: [2] 24% | [3] 51.7% | [4] 77.4% | [5] 32.1% | [6] 55.2% | [7] 74.6% | [8] 66.3%

O=C(Cn1cc(CN2C(=O)c3ccccc3S2(=O)=O)nn1)Nc1nc2ccccc2s1
inactive: [1] 88.1% | [2] 97.9% | [3] 112% | [4] 105% | [5] 91.1% | [6] 88% | [7] 113% | [8] 103%

CC(C)c1ccc(NC(=O)Nc2ccc(NC(=O)CCCC(=O)NOCc3ccccc3)cc2)cc1
inactive: [1] 59.3% | [2] 106% | [3] 89.1% | [4] 107% | [5] 80.2% | [6] 93.4% | [7] 66% | [8] 94.4%

O=Cc1ccc([N+](=O)[O-])s1
inactive: [1] 82.8% | [2] 102% | [3] 110% | [4] 62.5% | [5] 47% | [6] 46.4% | [7] 100% | [8] 102%

COc1ccc(/C=C2\COc3ccc(O)cc3C2=O)c(OC)c1OC
inactive: [1] 64.7% | [2] 72.3% | [3] 24.9% | [4] 38.9% | [5] 24.5% | [6] 70.8% | [7] 86.4% | [8] 44.3%

COc1ccc2cc(-c3ccc(NC(C)=O)c(=O)o3)ccc2c1
inactive: [1] 87.3% | [2] 101% | [3] 107% | [4] 96.6% | [5] 89.9% | [6] 90.3% | [7] 102% | [8] 97%

COC(=O)CNC(=O)[C@H](Cc1ccccc1)NCc1ccncc1
inactive: [1] 89.6% | [2] 96.4% | [3] 110% | [4] 102% | [5] 92.9% | [6] 100% | [7] 103% | [8] 103%

O=C1/C(=C/c2ccc(-c3ccc(Br)cc3)o2)SC(=S)N1CCc1ccc(O)cc1
inactive: [1] 58.4% | [2] 77.8% | [3] 48.8% | [4] 81.2% | [5] 82.6% | [6] 75.2% | [7] 93.6% | [8] 42.9%

COc1ccc(C(=O)Nc2ncc(Cc3ccc(F)cc3)s2)cc1
inactive: [1] 33.6% | [2] 40.4% | [4] 31% | [5] 12.3% | [6] 13.1%
active: [3] 2.51% | [7] 8.19% | [8] 3.05%

COc1cnc2c(c1)C(=O)c1c-2n(CCCNCCO)c(=O)c2ccncc12
active: [1] -4.8% | [3] 5.96% | [4] 9.91% | [5] 0.768% | [6] -49.8% | [8] 6.99%
inactive: [2] 19% | [7] 26.4%

CN(CCn1sc(=O)n(Cc2ccccc2)c1=O)Cc1ccc2c(Cl)cc(Cl)c(O)c2n1
inactive: [1] 44.9% | [2] 70.5% | [3] 55.8% | [4] 22.7% | [5] 29.9% | [6] 19% | [7] 52.2% | [8] 37.1%

CC(C)OC(=O)c1ccc2[nH]c(O)c(C(=Nc3ccc(N(C)C(=O)CN4CCN(C)CC4)cc3)c3ccccc3)c2c1
active: [1] -47.7% | [2] -78.8% | [3] -92.6% | [4] -64.6% | [5] -65.5% | [6] -47.9% | [7] -84.2% | [8] -43.2%

CCN1CCN(c2cc(C(=O)Nc3nc(-c4cc(OC)c(OC)c(OC)c4)cs3)cc(C(F)(F)F)c2)CC1
inactive: [1] 43.7% | [2] 75.2% | [3] 74.4% | [4] 65.6% | [5] 39.8% | [6] 33.4% | [7] 43.9% | [8] 71.1%

O=C1Nc2ccccc2/C1=C\c1nc(-c2ccccc2F)n2ccccc12
inactive: [1] 21.2% | [2] 24.5% | [3] 44.1% | [4] 26.2% | [5] 27.8% | [7] 86.1% | [8] 34.4%
active: [6] -36.4%

O=C1/C(=C/c2ccc(F)cc2)COc2ccc(O)cc21
inactive: [1] 86.6% | [2] 78.2% | [3] 62.9% | [4] 26% | [6] 23.6% | [7] 90% | [8] 45.9%
active: [5] 7.92%

O=C(c1ccccc1)C1C(=O)N2C(=S)N(c3ccccc3)C(=O)C2C1c1ccc(Cl)cc1 (stereo not drawn)
inactive: [1] 83.1% | [2] 88.6% | [3] 105% | [4] 102% | [5] 65.2% | [6] 96.6% | [7] 94.8% | [8] 104%

Cc1nc2c(=O)[nH]c(SCC(=O)Nc3cccc(F)c3)nc2[nH]c1=O
inactive: [1] 97.1% | [2] 104% | [3] 103% | [4] 101% | [5] 92.7% | [6] 103% | [7] 104% | [8] 105%

C=CC(=O)NCc1ccc(Nc2nccc(-c3ccc(N4CCCC4)c(C#N)c3)n2)cc1
inactive: [1] 71% | [3] 10.1% | [4] 43.9% | [5] 14.3% | [6] 22.2% | [7] 71.3% | [8] 35.2%
active: [2] -10.3%

O=C1/C(=C/c2cccs2)SC(=S)N1CCCN1CCOCC1
inactive: [1] 67.4% | [2] 102% | [3] 92.1% | [4] 101% | [5] 73.8% | [6] 87.8% | [7] 112% | [8] 96.8%

COc1ccc(/C=C2\COc3ccc(O)c(O)c3C2=O)cc1
active: [1] 6.94% | [2] -6.78% | [4] 6.34% | [8] 8.91%
inactive: [3] 11% | [5] 19% | [6] 10.8% | [7] 50.7%

Brc1c2c(c(Br)c3ccccc13)CCCC2
inactive: [1] 84.4% | [2] 112% | [3] 111% | [4] 103% | [5] 96% | [6] 91.4% | [7] 110% | [8] 102%

O=C(/C=C/c1cccs1)c1ccc(Cl)nc1
inactive: [1] 97.3% | [2] 101% | [3] 94.2% | [4] 105% | [5] 67.7% | [6] 91.1% | [7] 111% | [8] 104%

O=C(CSc1nnc2n1S(=O)(=O)c1ccccc1N2c1ccccc1)Nc1nc2ccc(F)cc2s1
inactive: [1] 98.4% | [2] 97.1% | [3] 101% | [4] 109% | [5] 93.5% | [6] 93.5% | [7] 95.6% | [8] 108%

C=CCn1c(SCC(=O)Nc2ccc(C(=O)/C=C/c3ccc(Cl)cc3)cc2)nnc1-c1cc(-c2ccc(S(N)(=O)=O)cc2)nc2ccccc12
inactive: [1] 81.8% | [2] 80.5% | [3] 76.1% | [4] 100% | [5] 38.6% | [7] 101% | [8] 87.2%
active: [6] -31.5%

O=C(CCCCC1CCSS1)Nc1ncnc2n[nH]c(-c3ccc(Oc4ccccc4)cc3)c12 (stereo not drawn)
inactive: [1] 73.7% | [2] 118% | [4] 111% | [5] 43.2% | [6] 36.7% | [7] 103% | [8] 70.5%
active: [3] -28.4%

COc1ccc(-c2cc(-c3ccc(Cl)cc3)c(C#N)c(=O)n2CCCCC(=O)Nc2ccccc2N)cc1
inactive: [1] 37.5% | [2] 46.1% | [3] 39% | [4] 71.8% | [5] 41.6% | [6] 24.4% | [7] 68.3% | [8] 39.4%

Cc1ccc(-c2cc(-c3ccc(Cl)cc3)nc(NC(=O)c3cccnc3)n2)cc1
inactive: [1] 96.3% | [2] 117% | [3] 99.8% | [4] 102% | [5] 86.3% | [6] 98.9% | [7] 115% | [8] 99.8%

COc1ccc(Cc2cc(-c3ccccc3)nn(Cc3ccccc3)c2=O)cc1OC
active: [1] 7.51%
inactive: [2] 14.7% | [3] 43.9% | [4] 41% | [5] 19.9% | [6] 15% | [7] 60.5% | [8] 35.2%

COc1cc2oc(-c3cccc(NC(=O)c4cccc(Br)c4)c3)cc(=O)c2c(OC)c1OC
inactive: [1] 27.7% | [2] 50.2% | [3] 57.4% | [4] 65.1% | [5] 54.8% | [6] 40.2% | [7] 57.8% | [8] 40.4%

CC(C)(C)c1cc(-c2nc3ccc(N4CCN(S(C)(=O)=O)CC4)cc3[nH]2)cc(C(C)(C)C)c1O
inactive: [1] 76.6% | [2] 102% | [3] 94% | [4] 97.2% | [5] 76.4% | [6] 81.7% | [7] 103% | [8] 27.6%
